The test system of assay [1] is MCC-13. Description: qHTS assay to identify novel small-molecules to repurpose for Merkel cell carcinoma treatment (AID 1296009). Also: nearly all actives have a fitted effect of over 60% in size. As to conditions: MCC and control cell lines, CellTiter-Glo viability, 72 h; series mostly up to 46 µM. The method in brief:
(§1)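 After compound transfer in DMSO, plates were kept 72 hr at 37 degree celsius. Luminescent ATP signal from CellTiter-Glo served as viability measure, normalized against DMSO and no-cell controls.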
Background: qHTS replaces the single test concentration by a dilution series.

Assay [2] has as its system MCC-26. The description is as above. As to conditions: MCC and control cell lines, CellTiter-Glo viability, 72 h; series mostly up to 46 µM. The procedure, abridged:
as §1
A general note: In ATP-based viability assays light output follows the ATP content of the culture.

For assay [3], the system named is C33A. The experiment in a line: Primary qHTS to identify gynecologic anti-cancer compounds using libraries of approved drugs and bioactive compounds (AID 1345084). Also: nearly all actives have a fitted effect of over 55% in size. The settings on record: Gynecologic cancer cell panel viability, ATPlite luminescence, 48 h; series mostly up to 57.5 µM. The method in brief: (§2)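 Cells, 1,000 per well, were allowed to settle for 16 h at 37 C before compound addition. Five concentrations were tested for 48 h, and viability was read by ATPlite luminescence after 15 min at room temperature.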

Assay [4] concerns CASKI. The assay is described as above. As to conditions: Gynecologic cancer cell panel viability, ATPlite luminescence, 48 h; series mostly up to 57.5 µM. The procedure, abridged: as §2
Assay [5] deals with Es-2. Described as above. As to conditions: Gynecologic cancer cell panel viability, ATPlite luminescence, 48 h; series mostly up to 57.5 µM. The method in brief: as §2
For assay [6], the system named is HeLa. Described as above. The settings on record: Gynecologic cancer cell panel viability, ATPlite luminescence, 48 h; series mostly up to 57.5 µM. The procedure, abridged:
as §2

Assay [7] concerns JEG-3. The assay is described as above. The settings on record: Gynecologic cancer cell panel viability, ATPlite luminescence, 48 h; series mostly up to 57.5 µM. The method in brief: as §2
Assay [8] deals with OV90. The description is as above. The settings on record: Gynecologic cancer cell panel viability, ATPlite luminescence, 48 h; series mostly up to 57.5 µM. The procedure, abridged:
as §2

Assay [9] concerns SKOV3. Described as above. The settings on record: Gynecologic cancer cell panel viability, ATPlite luminescence, 48 h; series mostly up to 57.5 µM. The procedure, abridged: as §2
For assay [10], the system named is Tov-21-G. Described as above. The settings on record: Gynecologic cancer cell panel viability, ATPlite luminescence, 48 h; series mostly up to 57.5 µM. The procedure, abridged:
as §2

The subject of assay [11] is Tov112D. The description is as above. The settings on record: Gynecologic cancer cell panel viability, ATPlite luminescence, 48 h; series mostly up to 57.5 µM. The method in brief:
as §2

Assay [12] concerns UISO. Description: qHTS assay to identify novel small-molecules to repurpose for Merkel cell carcinoma treatment (AID 1296009). Also: nearly all actives have a fitted effect of over 60% in size. As to conditions: MCC and control cell lines, CellTiter-Glo viability, 72 h; series mostly up to 46 µM. The method in brief:
as §1

The subject of assay [13] is WaGa. The description is as above. The settings on record: MCC and control cell lines, CellTiter-Glo viability, 72 h; series mostly up to 46 µM. The method in brief: as §1
Assay [14] deals with CAOV3. Description: Primary qHTS to identify gynecologic anti-cancer compounds using libraries of approved drugs and bioactive compounds (AID 1345084). Also: nearly all actives have a fitted effect of over 55% in size. The settings on record: Gynecologic cancer cell panel viability, ATPlite luminescence, 48 h; series mostly up to 57.5 µM. The method in brief: as §2
The subject of assay [15] is Hek293T. Described as above. The settings on record: Gynecologic cancer cell panel viability, ATPlite luminescence, 48 h, control line for the selectivity index; series mostly up to 57.5 µM. The procedure, abridged: as §2
Assay [16] has as its system PA-1. The description is as above. As to conditions: Gynecologic cancer cell panel viability, ATPlite luminescence, 48 h; series mostly up to 57.5 µM. The procedure, abridged:
as §2

The subject of assay [17] is MKL-1. Description: qHTS assay to identify novel small-molecules to repurpose for Merkel cell carcinoma treatment (AID 1296009). Also: nearly all actives have a fitted effect of over 60% in size. As to conditions: MCC and control cell lines, CellTiter-Glo viability, 72 h; series mostly up to 46 µM. The procedure, abridged: as §1
Assay [18] deals with MKL-2. Described as above. As to conditions: MCC and control cell lines, CellTiter-Glo viability, 72 h; series mostly up to 46 µM. The method in brief:
as §1

In assay [19] the test system is NIH3T3. The assay is described as above. As to conditions: MCC and control cell lines, CellTiter-Glo viability, 72 h; at 44.8 µM (top of the series) unless noted. The method in brief:
as §1

Each structure is given as a SMILES string. Inconclusive results are not listed. Activity calls are given as the source filed them. Calls follow the shape of the dose curve; as a rule, active = well fitted curve in the direction sought with a large enough effect; inconclusive = small, poorly fitted or top-dose-only effect, or another doubt; inactive = no such curve, though single readings can be large; an effect the other way counts as inactive or inconclusive.
Potency is read from the fitted curve at half-maximal effect.

For the compound `C[C@H](N)C(=O)N[C@@H](C)C(=O)NC1[C@H]2CN(c3nc4c(cc3F)c(=O)c(C(=O)O)cn4-c3ccc(F)cc3F)C[C@@H]12` (some centres undefined), the Potency entry in assay [1], in assay [2], in [3], in assay [4], in assay [5] and in assay [6] was “inactive” in each case. Moreover, the Potency result in [7], in [8], in assay [9], in [10] and in assay [11] was “inactive” each time.
As for `O=C(OCC(O)CO)c1ccccc1Nc1ccnc2c(C(F)(F)F)cccc12` (centres undefined), the Potency entry in assay [1], in [2], in assay [12], in [13], in assay [3] and in assay [14] was “inactive” each time. Besides, the Potency entry in assay [4], in assay [5], in assay [6], in [15], in [7] and in assay [8] was “inactive” in each case. The Potency entry in [16], in assay [10] and in assay [11] was “inactive” each time.
As to `Cc1cccc(N(C)C(=S)Oc2ccc3c(c2)C2CCC3C2)c1` (centres undefined), the Potency entry in assay [1], in [2], in assay [17], in assay [3], in assay [14] and in assay [4] was “inactive” each time. The Potency entry in assay [6], in assay [15], in assay [7], in [16], in [9] and in assay [10] was “inactive” in each case. Further, the Potency result in assay [11] was “inactive”. Also, the Potency in [8] was 35.5 µM (active).
For `CCOC(=O)C(=O)CCc1ccccc1`, the Potency entry in assay [2], in [17], in assay [18], in assay [12], in assay [13] and in [3] was “inactive” each time. Besides, the Potency result in assay [14], in assay [4], in [5], in assay [6], in [15] and in [7] was “inactive” in each case. The Potency result in assay [8], in assay [16], in assay [9], in assay [10] and in [11] was “inactive” throughout.
In the case of `CCCCCCCCCCCCCCCC[n+]1ccccc1`, the Potency was 11.9 µM (active) in assay [1]; 0.841 µM (active) in assay [17]; 0.422 µM (active) in assay [18]; 1.68 µM (active) in assay [12]; 2.11 µM (active) in assay [13]; 17.8 µM (active) in assay [3]. Further, the Potency in [4] was 7.94 µM (active); in assay [5], 17.8 µM (active); in assay [15], 8.91 µM (active); in [8], 31.6 µM (active); in assay [10], 31.6 µM (active).
Consider `CCCCCCCCCCCCCCCC[N+](C)(C)Cc1ccccc1`, for which the Potency in assay [2] is 29.9 µM (active); in assay [17] it was 5.96 µM (active); in [18], 0.335 µM (active); in assay [12], 4.22 µM (active); in [3], 28.2 µM (active); in [14], 20 µM (active). The Potency in assay [6] is 25.1 µM (active); in assay [8] it was 25.1 µM (active); in assay [16], 15.8 µM (active). Moreover, in [7], the Potency entry is “inactive”.
For `OCc1c[nH]c2ccccc12`, the Potency entry in assay [1] and in assay [2] was “inactive” each time. In addition, the Potency in [18] is 24.3 µM (active); in assay [12], 10.9 µM (active); in assay [3], 35.5 µM (active).
As for `CCCC(=O)c1cc(O)c(O)cc1O`, the Potency entry in assay [1], in assay [2], in assay [3], in assay [14], in assay [4] and in assay [5] was “inactive” in each case. Moreover, the Potency result in assay [6], in assay [15], in assay [7], in assay [8], in [10] and in assay [11] was “inactive” throughout. For the same compound, the Potency in assay [18] was 27.3 µM (active).
In the case of `CN(C)[C@@H]1C(=O)C(C(N)=O)=C(O)[C@@]2(O)C(=O)C3=C(O)c4c(O)cccc4C[C@H]3C[C@@H]12`, the Potency entry in assay [1], in [2], in assay [3], in assay [14], in assay [4] and in [5] was “inactive” in each case. Besides, the Potency result in assay [6], in [15], in assay [7], in assay [8], in assay [16] and in assay [9] was “inactive” throughout. The Potency entry in assay [10] and in assay [11] was “inactive” each time.
For `CCCCCOc1ccccc1/C(=C\SC)n1ccnc1`, the Potency entry in assay [1], in assay [2], in [3], in assay [14], in [4] and in [5] was “inactive” in each case. Further, the Potency result in assay [15], in [7], in assay [8], in [10] and in assay [11] was “inactive” in each case. The Potency in [12] was 18.8 µM (active).
Turning to `O=C(c1cc(O)c(O)c(O)c1)c1ccc(O)c(O)c1O`, the Potency result in [1], in assay [2], in assay [12], in assay [3], in assay [14] and in assay [4] was “inactive” each time. Further, the Potency entry in assay [5], in assay [6], in assay [15], in [7], in [8] and in assay [16] was “inactive” in each case. The Potency entry in [9], in assay [10] and in [11] was “inactive” each time.
As for `CO[C@@H]1[C@@H](OC)[C@H](C)[C@@](O)(CC(=O)O)O[C@H]1[C@H](C)[C@H]1O[C@@]2(CC[C@@](C)([C@H]3CC[C@@](C)([C@@H]4O[C@@H]([C@H]5O[C@](C)(O)[C@H](C)C[C@@H]5C)C[C@@H]4OC4C[C@H](OC)[C@@H](OC)[C@H](C)O4)O3)O2)C[C@H](O)[C@H]1C` (some centres undefined), the Potency is 2.99 µM (active) in assay [1]; 0.376 µM (active) in assay [17]; 0.211 µM (active) in [18]; 0.596 µM (active) in assay [12]; 0.335 µM (active) in [13]; 14.1 µM (active) in [14]. The Potency was 10 µM (active) in [5]; 2.82 µM (active) in assay [15]; 6.31 µM (active) in assay [7]; 1.78 µM (active) in assay [8]; 11.2 µM (active) in [10]; 11.2 µM (active) in assay [11].
In the case of `O=C(O)Cc1ccc(OCCNC[C@H](O)c2ccccc2)cc1`, the Potency result in assay [1], in assay [3], in assay [14], in assay [4], in assay [5] and in assay [6] was “inactive” in each case. For the same compound, the Potency result in assay [15], in assay [7], in assay [8], in assay [16], in assay [9] and in [10] was “inactive” each time. The Potency result in assay [11] is “inactive”.
For `CCOC(=O)Cn1cccc1-c1nc(-c2ccc(OC)cc2)c(-c2ccc(OC)cc2)s1`, the Potency entry in assay [1], in assay [2], in [12], in [13], in assay [3] and in assay [14] was “inactive” throughout. The Potency entry in assay [4], in assay [5], in assay [6], in [15], in assay [7] and in assay [8] was “inactive” each time. For the same compound, the Potency result in assay [16], in [9], in assay [10] and in assay [11] was “inactive” each time. Also, the outcome in [19] was inactive.

These data come from PubChem BioAssay (NCATS).
